Each structure is given as a SMILES string. Active and inactive are the calls of the source.

Experiment [1] can be described thus: optical density shifts of acrAB sulA E. coli – strain DRC41, OD650, 48 h, E. coli filamentation inducer project, primary screen (AID 1152).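 Further: E. coli MC1000 strain DRC41 lacking acrAB efflux pump and sulA.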 Conditions: higher = more signal, called active from +8 up or from −8 down.
A short description of experiment [2]: probe aLefty1 binding on compound microarray – biochemical, small-molecule microarray, 635/667 nm fluorescence, primary screen (AID 1153).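 Further: score merges spot fluorescence with signal-to-noise ratio from the scanned slide images.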 Conditions: higher = more signal.
Experiment [3] in a line: plasmodial surface anion channel blockers, osmotic lysis – cell-based, P. falciparum Indochina, OD700, 1 h, primary screen (AID 1154). Particulars: P. falciparum Indochina infected RBC osmotic lysis, higher = more signal, called active from +8 up or from −8 down.
The nature of experiment [4]: plasmodial surface anion channel blockers, osmotic lysis – cell-based, P. falciparum Indochina, OD700, 2 h, primary screen (AID 1155).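 Further: lysis reports solute entry through the parasite surface anion channel PSAC.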 Conditions: P. falciparum Indochina infected erythrocytes, higher = more signal, called active from +8 up or from −8 down.
A short description of experiment [5]: changes in parasitized red cell lysis, either direction – P. falciparum Indochina, OD700, 3 h, PSAC antagonist project, primary screen (AID 1156). Conditions: P. falciparum-infected erythrocytes, osmotic lysis, higher = more signal, called active from +8 up or from −8 down.
A short description of experiment [6]: plasmodial surface anion channel blockers, osmotic lysis – cell-based, P. falciparum Indochina, OD700, 18 h, primary screen (AID 1157). Particulars: P. falciparum Indochina infected erythrocytes, osmotic lysis OD700, 18 h; higher = more signal, called active from +8 up or from −8 down.
A short description of experiment [7]: S6 kinase pathway phospho-S6 level changes – cell-based, A549, cytoblot, luminescence, serum-stimulated, primary screen (AID 1158).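 Further: serum-stimulated A549 lung adenocarcinoma cells; signal is phosphorylated S6 detected by cytoblot immunostaining with HRP secondary.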 Particulars: 5 h, higher = more signal.
For experiment [8], the target named is NADPH oxidase 2 (Homo sapiens) (UniProt P04839). In words: compounds shifting NOX2 Amplex Red fluorescence – cell-based, HEK293-NOX2, PMA-stimulated, NOX inhibitor project, primary screen (AID 1159). Further: test concentration not given here. Conditions: 45 min, higher = more signal, called active from +8 up or from −8 down.
Chain of NADPH oxidase 2 (Homo sapiens) (P04839 whole entry, looked up): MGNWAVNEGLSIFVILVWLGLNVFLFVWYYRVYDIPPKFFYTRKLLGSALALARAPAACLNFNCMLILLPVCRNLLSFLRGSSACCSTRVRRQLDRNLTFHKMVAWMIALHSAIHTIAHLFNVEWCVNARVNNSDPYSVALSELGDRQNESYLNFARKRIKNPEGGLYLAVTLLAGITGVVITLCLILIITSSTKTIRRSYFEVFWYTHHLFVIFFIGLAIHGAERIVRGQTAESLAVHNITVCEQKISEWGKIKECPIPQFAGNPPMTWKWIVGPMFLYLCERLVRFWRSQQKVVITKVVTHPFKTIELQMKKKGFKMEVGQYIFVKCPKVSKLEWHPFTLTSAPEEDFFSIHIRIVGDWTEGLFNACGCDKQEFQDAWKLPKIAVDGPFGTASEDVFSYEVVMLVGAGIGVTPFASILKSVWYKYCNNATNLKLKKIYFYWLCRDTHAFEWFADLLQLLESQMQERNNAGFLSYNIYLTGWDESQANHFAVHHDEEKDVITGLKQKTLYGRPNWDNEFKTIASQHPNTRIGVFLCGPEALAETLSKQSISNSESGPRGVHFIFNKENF
For experiment [9], the target named is NADPH oxidase 4 (Homo sapiens) (UniProt Q9NPH5). In words: compounds shifting NOX4 Amplex Red fluorescence – cell-based, HEK293-NOX4, tetracycline-induced, NOX inhibitor project, primary screen (AID 1160). Particulars: HEK293-NOX4, Amplex Red H2O2 fluorescence, 45 min; higher = more signal, called active from +8 up or from −8 down.
Chain of NADPH oxidase 4 (Homo sapiens) (Q9NPH5 whole entry, looked up): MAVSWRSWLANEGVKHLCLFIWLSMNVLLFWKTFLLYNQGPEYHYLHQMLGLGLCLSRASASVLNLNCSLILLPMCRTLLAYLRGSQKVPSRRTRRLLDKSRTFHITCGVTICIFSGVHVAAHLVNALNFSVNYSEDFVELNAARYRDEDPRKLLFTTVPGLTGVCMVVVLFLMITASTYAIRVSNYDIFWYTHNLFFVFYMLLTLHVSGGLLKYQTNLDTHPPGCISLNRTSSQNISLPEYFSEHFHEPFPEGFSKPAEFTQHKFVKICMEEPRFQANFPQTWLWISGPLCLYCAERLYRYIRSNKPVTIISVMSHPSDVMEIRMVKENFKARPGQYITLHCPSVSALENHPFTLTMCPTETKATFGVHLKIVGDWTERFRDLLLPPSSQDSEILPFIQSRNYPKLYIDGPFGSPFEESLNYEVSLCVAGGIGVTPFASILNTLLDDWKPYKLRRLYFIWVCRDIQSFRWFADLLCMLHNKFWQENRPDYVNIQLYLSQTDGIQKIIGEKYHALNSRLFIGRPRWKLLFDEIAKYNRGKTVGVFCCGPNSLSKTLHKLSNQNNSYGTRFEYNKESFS
Experiment [10] addresses NADPH oxidase 5 (Homo sapiens) (UniProt Q96PH1). As to the kind of experiment: compounds shifting NOX5 Amplex Red fluorescence – cell-based, HEK293-NOX5, NOX inhibitor project, primary screen (AID 1161). Particulars: HEK293-NOX5, ionomycin, 45 min, higher = more signal.
Experiment [11] is described as follows: compound effects on lung adenocarcinoma cell viability – A549, calcein-AM fluorescence, 48 h, basal, profiling panel (AID 1162). Further: test concentration not given here. Particulars: higher = more signal.
The nature of experiment [12]: compound effects on differentiated 3T3-L1 adipocyte viability – cell-based, 3T3-L1 adipocytes, calcein-AM fluorescence, 48 h, basal, profiling panel (AID 1163). Further: test concentration not given here. Conditions: 3T3-L1 adipocytes viability, higher = more signal.
Experiment [13] in a line: compound effects on hepatocellular carcinoma cell viability – HepG2, calcein-AM fluorescence, 48 h, basal, profiling panel (AID 1164). Further: test concentration not given here. Conditions: higher = more signal.
Experiment [14] in a line: compound effects on multiple myeloma cell viability – MM1S, calcein-AM fluorescence, 48 h, basal, profiling panel (AID 1165). Further: test concentration not given here. Conditions: higher = more signal.
Experiment [15] in a line: calcein-AM signal in unstimulated myeloma cells – cell-based, calcein-AM fluorescence, 48 h, PK04 Diversity Set, profiling panel (AID 1166).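 Further: cells grown under basal conditions without added stimulus; test concentration not given here.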 Particulars: RPMI8226 myeloma viability, higher = more signal.
Experiment [16] in a line: JC-1 mitochondrial signal, unstimulated HepG2 cells – cell-based, JC-1 fluorescence, 24 h, 100 nL compound, profiling panel (AID 1167). Further: test concentration not given here. Conditions: HepG2 mitochondrial potential, higher = more signal.
Experiment [17] is described as follows: JC-1 mitochondrial signal, unstimulated adipocytes – cell-based, JC-1 fluorescence, 3T3-L1 adipocytes, 24 h, 100 nL compound, profiling panel (AID 1168). Further: test concentration not given here. Conditions: JC-1 mitochondrial fluorescence, higher = more signal, called active from +8 up or from −8 down.
Experiment [18] is described as follows: JC-1 mitochondrial signal, unstimulated myeloma cells – cell-based, JC-1 fluorescence, RPMI8226, 24 h, 100 nL compound, profiling panel (AID 1169). Further: test concentration not given here. Particulars: JC-1 mitochondrial potential fluorescence, higher = more signal.
A short description of experiment [19]: JC-1 mitochondrial signal, unstimulated MM1S myeloma – cell-based, JC-1 fluorescence, 24 h, 100 nL compound, profiling panel (AID 1170). Further: test concentration not given here. Conditions: MM1S mitochondrial potential, higher = more signal.
Experiment [20] can be described thus: resazurin metabolic signal in A549 cells – cell-based, resazurin fluorescence, 24 h, PK04 Diversity Set, profiling panel (AID 1171). Further: test concentration not given here. Conditions: A549 viability, higher = more signal, called active from +8 up or from −8 down. In general terms: Alamar Blue is a resazurin reagent that responds to reducing activity.

Chain of NADPH oxidase 5 (Homo sapiens) (Q96PH1 whole entry, looked up): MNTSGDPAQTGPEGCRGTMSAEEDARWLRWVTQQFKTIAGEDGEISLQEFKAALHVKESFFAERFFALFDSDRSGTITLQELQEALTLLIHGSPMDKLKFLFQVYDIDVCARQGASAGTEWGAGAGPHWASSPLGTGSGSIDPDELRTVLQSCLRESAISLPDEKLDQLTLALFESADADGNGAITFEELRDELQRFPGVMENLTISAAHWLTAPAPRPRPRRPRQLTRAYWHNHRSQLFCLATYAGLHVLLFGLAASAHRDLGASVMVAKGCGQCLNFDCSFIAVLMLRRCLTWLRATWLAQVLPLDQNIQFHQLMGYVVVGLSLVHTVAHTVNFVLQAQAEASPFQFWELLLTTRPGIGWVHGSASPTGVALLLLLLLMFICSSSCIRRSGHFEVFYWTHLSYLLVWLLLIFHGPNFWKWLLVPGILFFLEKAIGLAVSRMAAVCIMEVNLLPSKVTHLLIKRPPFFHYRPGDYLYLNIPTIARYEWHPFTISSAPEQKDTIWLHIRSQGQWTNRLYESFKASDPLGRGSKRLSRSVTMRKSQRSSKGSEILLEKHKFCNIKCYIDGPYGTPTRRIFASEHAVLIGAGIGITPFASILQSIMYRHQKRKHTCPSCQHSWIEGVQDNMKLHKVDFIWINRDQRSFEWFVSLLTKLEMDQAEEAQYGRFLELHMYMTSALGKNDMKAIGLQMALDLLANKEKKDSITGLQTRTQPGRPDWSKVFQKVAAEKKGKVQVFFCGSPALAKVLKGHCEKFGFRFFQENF

Take `CC(=O)O[C@H]1C2=C(C(=O)[C@@H]3O[C@@H]31)[C@H]1C(C)O[C@@H]2[C@@]23C(=O)[C@@H]4O[C@@H]4[C@@H](O)C2=CO[C@H](C)[C@@H]13` (stereo not given in full): the z-score in experiment [1] was -0.0954 (inactive); in [3], -0.0129 (inactive); in [4] it was -0.215 (inactive); in experiment [5], -0.0291 (inactive); in experiment [6], -0.12 (inactive); in [7], -0.56. Further, the z-score was 0.735 (inactive) in experiment [8]; 0.358 (inactive) in [9]; -0.388 in experiment [10]; -0.192 in experiment [11]; -0.392 in experiment [12]; -1.54 in experiment [13]. For the same compound, the z-score in [14] was -3; in [15], -2.64; in experiment [16], -1.92; in experiment [17], -0.78 (inactive); in experiment [18], 0.151; in experiment [19] it was -1.05. Also, the z-score in experiment [20] was 0.4 (inactive). The composite z-score in experiment [2] was -0.191.
On to `CC(=O)C[C@H](O)[C@@H](NC(=O)OC(C)(C)C)C(C)C`, for which the z-score in [1] was -0.593 (inactive); in [3], 0.427 (inactive); in experiment [4], -0.649 (inactive); in [5] it was 1.48 (inactive); in experiment [6], -1.64 (inactive); in [7], 1.63. Besides, the z-score in [8] is 0.2 (inactive); in experiment [9] it was -0.658 (inactive); in experiment [10], -1.63; in [11], 0.143; in experiment [12] it was 0.819; in experiment [13], 0.0838. The z-score in experiment [14] is -0.476; in experiment [15] it was -0.531; in experiment [16], -0.538; in experiment [17], -0.0163 (inactive); in [18], -0.545; in [19], -0.347. Also, the z-score in experiment [20] was -0.289 (inactive). In addition, the composite z-score in experiment [2] is -0.196.
For `CCOC(=O)NN=C1C[C@@H](O)[C@@H](O)[C@@H]2[C@@H]3C(=O)N(CC)C(=O)[C@@H]3CC[C@@H]12`, the z-score in experiment [1] is -0.562 (inactive); in experiment [3], -0.485 (inactive); in experiment [4], -0.246 (inactive); in experiment [5] it was -0.493 (inactive); in [6], -0.336 (inactive); in experiment [7], 0.123. Besides, the z-score in experiment [8] is -1.43 (inactive); in [9] it was 0.0593 (inactive); in [10], -0.641; in experiment [11], 0.296; in experiment [12], -0.538; in experiment [13], 0.322. Also, the z-score was 0.0379 in experiment [14]; 0.288 in experiment [15]; -0.495 in experiment [16]; -0.852 (inactive) in [17]; -0.151 in experiment [18]; -0.662 in [19]. In experiment [20], the z-score is 0.45 (inactive). In experiment [2], this compound came in with a composite z-score of 0.0053.
As for `COC(=O)[C@@H]1N=C(c2ccc(OCCCO)cc2)O[C@@H]1c1ccccc1N=[N+]=[N-]`, the z-score in [1] is 0.666 (inactive); in experiment [3], 29.3 (active); in experiment [4], 25.8 (active); in [5] it was 1.88 (inactive); in experiment [6] it was 5.77 (inactive); in [7], 1.24. For the same compound, the z-score in experiment [8] was -1.24 (inactive); in [9] it was -0.0584 (inactive); in experiment [10] it was -2.26; in [11], 0.377; in [12], 0.557; in experiment [13] it was 0.134. The z-score in experiment [14] was -1.58; in experiment [15], -1.56; in experiment [16], -0.682; in experiment [17], 0.761 (inactive); in experiment [18], -0.287; in [19] it was -0.218. Also, the z-score in experiment [20] was 0.4 (inactive). In experiment [2], this compound gave a composite z-score of 0.309.

(Values after PubChem BioAssay.)
